High-throughput results (PubChem BioAssay)
ALDH1A1 block = qHTS Assay for Inhibitors of Aldehyde Dehydrogenase 1 (ALDH1A1); Aldehyde dehydrogenase 1A1 (Homo sapiens), P00352; AID 1030, 2008; Potency, µM (series often up to 75.3 µM), actives largely listed as inhibitors; 220,000 compounds, 7.3% hits; Purified ALDH1A1, NADH fluorescence, propionaldehyde substrate; active = well fitted inhibition curve with a large enough effect, not every such curve was filed as active; inconclusive = small, poorly fitted or top-dose-only effect, or another doubt; inactive = no such curve, though single readings can be large or run the other way
Target sequence (P00352 whole entry, looked up): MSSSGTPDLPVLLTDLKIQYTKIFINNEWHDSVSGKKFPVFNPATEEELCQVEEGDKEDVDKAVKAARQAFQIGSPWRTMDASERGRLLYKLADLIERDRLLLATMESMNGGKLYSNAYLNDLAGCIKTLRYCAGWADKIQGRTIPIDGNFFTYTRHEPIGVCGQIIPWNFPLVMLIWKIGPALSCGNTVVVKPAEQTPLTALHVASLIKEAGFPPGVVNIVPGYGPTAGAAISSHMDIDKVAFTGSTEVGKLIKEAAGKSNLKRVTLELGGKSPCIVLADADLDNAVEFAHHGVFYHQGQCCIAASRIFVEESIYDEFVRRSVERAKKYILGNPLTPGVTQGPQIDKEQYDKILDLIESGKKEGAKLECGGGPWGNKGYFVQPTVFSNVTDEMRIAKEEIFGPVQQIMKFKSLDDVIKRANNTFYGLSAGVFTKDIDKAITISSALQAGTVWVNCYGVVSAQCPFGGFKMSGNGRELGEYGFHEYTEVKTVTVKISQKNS
HttQ103 aggreg = qHTS Multiplex Assay to Identify Dual Action Probes in a Cell Model of Huntington: Aggregate Formation (GFP) | Potency, µM (highest dose often 46.1 µM), actives largely listed as inhibitors | PC12 HttQ103-GFP aggregates, Acumen cytometry, 40 h | 220,000 compounds, 1.1% hits; note: nearly all actives have a fitted effect of over 60% in size
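Quantitative HTS on tebufenozide-induced (100 nM) PC12 cells stably expressing polyQ103 Huntingtin exon 1–GFP. Reduction of bright GFP aggregates, detected by laser scanning cytometry after lysis, identified actives across the titration.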
Lamin A splicing = qHTS Assay for Modulators of Lamin A Splicing. HeLa LMNA splicing GFP/RFP minigene ratio, 48 h. Potency, µM (top dose mostly 46.1 µM), actives largely listed as inhibitors. 200,000 compounds, 0.01% hits. AID 1487, 2009; active = well fitted inhibition curve with a large enough effect in the signal ratio, with a control signal flat, not every such curve was filed as active; inconclusive = small, poorly fitted or top-dose-only effect, or effect the other way, or a change in a side signal; the % refers to the signal ratio
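S3 HeLa stable clones carrying a lamin A-EGFP splicing minigene plus DsRed2 were seeded at 600 cells/well in Opti-MEM with 2% FBS, pin-dosed and incubated 48 h at 37°C. Acumen cytometry (488 nm) gave the GFP/RFP total-intensity ratio.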
HPGD block = qHTS Assay for Inhibitors of HPGD (15-Hydroxyprostaglandin Dehydrogenase); 15-hydroxyprostaglandin dehydrogenase [NAD(+)] (Homo sapiens), P15428; purified HPGD, NADH fluorescence kinetic, PGE2 substrate; Potency, µM, usual class: inhibitors; 150,000 compounds, 4.3% hits; active = well fitted inhibition curve with a large enough effect, not every such curve was filed as active; inconclusive = small, poorly fitted or top-dose-only effect, or another doubt; inactive = no such curve, though single readings can be large or run the other way
Target sequence (P15428 whole entry, looked up): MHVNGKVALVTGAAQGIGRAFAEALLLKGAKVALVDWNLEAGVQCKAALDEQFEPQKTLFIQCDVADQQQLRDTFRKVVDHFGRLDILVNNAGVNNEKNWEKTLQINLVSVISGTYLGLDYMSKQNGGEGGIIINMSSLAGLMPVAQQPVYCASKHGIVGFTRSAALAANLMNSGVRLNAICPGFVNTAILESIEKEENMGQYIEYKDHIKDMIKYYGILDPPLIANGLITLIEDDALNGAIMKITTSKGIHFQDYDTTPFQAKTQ
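NADH formation kinetics: reaction with 30 uM PGE2 and 1 mM NAD+ (final), 20 nM enzyme, Tris-HCl pH 8 with Tween 20, after 15 min compound preincubation at room temperature. Fluorescence change, last versus first of five reads.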
HTT cytoprotect = qHTS Multiplex Assay to Identify Dual Action Probes in a Cell Model of Huntington: Cytoprotection (ATP). PC12 HTT-Q103 induced, cytoprotection, ATP luminescence, 40 h. Potency, µM (titrated, usually from 56.4 µM), most hits filed as activators. 230,000 compounds, 0.14% hits. AID 1471, 2008; note: nearly all actives have a fitted effect of over 45% in size
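Compounds were screened for protection of PC12 cells against cell death after tebufenozide induction (100 nM final) of mutant Huntingtin exon 1 (Q103) fused to GFP.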
Numbers stand for hits; . = inactive; ? = inconclusive; / = no result shown; [ ] = another dose, or the depositor's remark. In the library only some 8.8% were active in any assay of this set; here they are far more common. Unless noted, calls come from the whole dose curve; as a rule, active = well fitted curve in the direction sought with a large enough effect; inconclusive = small, poorly fitted or top-dose-only effect, or another doubt; inactive = no such curve, though single readings can be large; an effect the other way counts as inactive or inconclusive.

SMILES	ALDH1A1 block	HttQ103 aggreg	Lamin A splicing	HPGD block	HTT cytoprotect
COc1ccc(-n2c(Cc3cccn3C)nnc2SCC(=O)Nc2ccc(F)cc2F)cc1	10µM	.	.	.	.
Cc1ccc(OCC(=O)Nc2ccccc2C(=O)OCc2cc(=O)n3c(C)csc3n2)cc1	/	/	.	/	/
CCCCCC(=O)/C=C/C=C\C/C=C\C/C=C\CCCC(=O)O	.	/	/	.	.
CO[C@]12C(COC(N)=O)C3=C(C(=O)C(C)=C(N)C3=O)N1CC1NC12 (stereo partly specified)	.	13µM	/	.	.
Cn1cccc1C(=O)OCC(=O)NC(=O)NC1CCCCC1	.	.	.	/	.
Cc1cc2n(n1)SC(Nc1ccc(F)c(Cl)c1)N2 (stereo unspecified)	2.8µM	.	?	.	.[10 µM]
O=C1C2C3C=CC(C3)C2C(=O)N1CCc1ccccc1 (stereo unspecified)	11.2µM	.	.	.	.[10 µM]
O=C(CSc1nnc(Cn2nnc3ccccc32)o1)N(Cc1ccc(Cl)cc1)c1ccccc1	.	7.1µM	?	.	.
COc1ccc(Cl)cc1NC(=O)CN(C)S(=O)(=O)c1ccc2c(c1)CCCN2C(C)=O	/	/	.	/	/
O=C(CN1CCOCC1)NCc1ccccc1	.	0.32µM	.	.	.
COc1ccc(CN2CCN(C(=O)c3ccc(-c4ccccc4)cc3)CC2)c(OC)c1OC	?	?	/	/	.
COc1ccc(CNC(=O)c2cc3c(=O)n(Cc4ccco4)ccc3nc2C)c(OC)c1	/	/	.	/	/
CC1(C)C=Cc2cc3ccc(=O)oc3cc2O1	?	.[9.22 µM]	/	.	.
COC(=O)[C@@H]1C[C@H]1[C@@H](NC(=O)c1cccnc1)c1ccccc1	.	/	/	.	.
Cc1ccc(S(=O)(=O)N2C(=O)/C(=C3\SC(=S)NC3=O)c3ccccc32)cc1	/	0.79µM	/	/	/
COc1ccccc1/C=C/C1C(C(=O)OCC(C)C)=C(C)N=C2SCCC(=O)N21 (stereo unspecified)	22µM	.	/	/	.
Cc1cccc2c1N(C)C(=O)C2=O	1.8µM	.	/	/	.
CCCCOCCCNC(=S)Nc1ccc(S(=O)(=O)N2CCOCC2)cc1	/	.[9.22 µM]	/	/	.[10 µM]
Fc1cccc(Cl)c1/C=N/Nc1ccccn1	.	.	.	/	.[10 µM]
CC(C)(C)c1ccc(C(=O)C=[N+]=[N-])cc1	6.3µM	?	.	.	.
COc1ccc(C(=O)N2CCN(C(=O)c3ccncc3)CC2)cc1	.	.	.[0.0737 µM]	.	.
CCC1(C)NC(=O)N(/N=C/c2cc(OC)c(O)c(OC)c2)C1=O (stereo unspecified)	10µM	.	/	/	.
Cc1ccc(-c2csc3nc(C)n(N)c(=O)c23)o1	.	.	.	.	.
CN(CCO)CCOCCOc1cccc2ccccc12	14.1µM	.	.	/	.
Cc1c(C(=O)N(C)C)sc2c1c(=O)n(-c1ccc(F)cc1)c(=O)n2Cc1cc(=O)n2ccccc2n1	/	/	.	/	/
SMILES	ALDH1A1 block	HttQ103 aggreg	Lamin A splicing	HPGD block	HTT cytoprotect
CCOC(=O)C1CCCN(Cc2cc(Br)ccc2OC)C1 (stereo unspecified)	10µM	.	.	.	.[10 µM]
Cc1nc(N2C(=O)C(=O)/C(=C(/O)c3ccccc3)C2c2ccco2)sc1C (stereo unspecified)	.	.	.	.	.[0.074 µM]
Cc1ccc(/C=N/n2c(-c3ccc(Cl)cc3)n[nH]c2=S)o1	/	.[9.22 µM]	/	/	.[10 µM]
CC(C)c1cc(N=NC(N)=O)cc(C(C)C)c1O	?	.[9.22 µM]	/	/	.[10 µM]
CCOC(=O)C(CSCC(=O)c1ccc(Cl)cc1)NC(=O)OC(C)(C)C (stereo unspecified)	20µM	.	.	.	.
CC(C)c1cnc2c(c1SCC(=O)NCc1ccccc1Cl)c(=O)n(C)c(=O)n2C	/	/	.	/	/
NC(=O)COC(=O)CNC(=O)c1ccc(Cl)cc1	2µM	.	.	.	.
CCOc1ccccc1NC(=O)N1CCN(Cc2cc(=O)n3nc(-c4ccc(C)cc4)sc3n2)CC1	/	/	.	/	/
N#CC1=C(N)NC(SCC(=O)Nc2ccccc2)=C(C#N)C12CCCC2	4.47µM	.	.	17.8µM	.
Cc1cc(N2CCN(c3nc4ccccc4s3)CC2)n2ncnc2n1	?	11µM	.	.	.
CCN(CC)C(=O)c1sc(NC(=O)c2cccc([N+](=O)[O-])c2)c(C#N)c1C	.	.	.	7.1µM	.[10 µM]
c1ccc(-c2nnc(CSc3nncs3)o2)cc1	.	.	.	25µM	.
CC1(C)Cc2ccccc2C(NNC(=O)c2ccccn2)=N1	.	18µM	?	.	.
Oc1ccc(/C=N/Nc2ccccc2)cc1	20µM	.	.	/	.
C[C@H](O)[C@H](O)[C@@H](O)c1cnc2nc(N)[nH]c(=O)c2n1	/	/	/	/	.
COc1ccc(C)cc1S(=O)(=O)Nc1cccc(-c2ccc(N3CCCC3)nn2)c1	/	/	.	/	/
Cc1ccc(NC(=O)c2ccco2)c([N+](=O)[O-])c1	?	.	.	/	.
O=C(NCCCCCCNC(=O)c1cncc(O)c1)c1cncc(O)c1	/	.[9.22 µM]	/	/	.[10 µM]
C/C(=N\NC(=O)c1ccc([N+](=O)[O-])cc1)c1c(O)cc(C)oc1=O	?	.	/	/	.
CCSCc1nnc(SCC(=O)Nc2cccc(SC)c2)n1C	20µM	.	.	.	.[10 µM]
Cc1nc2cnc(N3CCOCC3)nc2n(Cc2ccc(F)cc2)c1=O	.	/	.	/	.
C/C(=N\NC(=O)CNc1ccc(F)cc1)c1cc2ccccc2o1	11µM	.	.	/	.[10 µM]
COc1ccc(NC(=O)Nc2ccc3c(c2)CCC3)cc1OC	.	.[9.22 µM]	/	/	.[1.9 µM]
COc1ccc(C/C(C)=N/NC(=S)Nc2ccc(Cl)cc2)cc1	/	.[9.22 µM]	/	/	.[10 µM]
COc1ccccc1CN(Cc1ccco1)c1cnc(S(C)(=O)=O)nc1C(=O)Nc1cc(C)ccc1C	/	/	.	/	/
SMILES	ALDH1A1 block	HttQ103 aggreg	Lamin A splicing	HPGD block	HTT cytoprotect
CC(=O)c1ccc(NC(=O)Cn2cnc3nc4c(cc3c2=O)CC(C)CC4)cc1 (stereo unspecified)	/	/	.	/	/
CCOC(=O)C1CCN(C(=O)CCCOc2ccccc2)CC1	?	.	.	.	.[10 µM]
CCc1ccc(C(=O)CN(C#N)c2nc(C)cc(C)n2)cc1	.	?	?	.	.
CCOC(=O)CSc1nc2sc(C(=O)O)c(C)c2c(=O)[nH]1	.	.	.	.	.
COc1cc([N+](=O)[O-])ccc1NC(=O)C[n+]1ccccc1	14µM	.	.	.	.[1.9 µM]
COCCn1c(Sc2ccc(C)cc2)nc2c1c(=O)[nH]c(=O)n2C	12.6µM	.	.	.	.[0.074 µM]
CC(=O)c1ccc(NS(=O)(=O)c2ccc(CC(C)C)cc2)cc1	6.31µM	.[9.22 µM]	?	?	.
CCn1cc(C(=O)N2CCN(c3ccccn3)CC2)c(=O)c2cc(S(=O)(=O)N(C)C3CCCCC3)ccc21	.	.	/	/	/
O=C(c1ccccc1Oc1ccccc1)N1CCN(c2ccccc2F)CC1	.	.	.	.	.
O=C(OCc1nnc(-c2ccccc2)o1)c1ccc2c(c1)OCCO2	.	.	.[0.0737 µM]	7.9µM	.
